Among all 2,100 compounds or so, about 590 (28%) were called active. Not shown: some 42% with an inconclusive outcome. This is one part of the list. Unmarked numbers belong to inactive results. The call rests on the fitted dose curve; in most records, active means well fitted inhibition curve with a large enough effect; inconclusive means small, poorly fitted or top-dose-only effect; inactive means flat fitted curve, though single readings scatter.
Potency means the concentration at half of the fitted maximal effect.

In the experiment the target is DNA dC->dU-editing enzyme APOBEC-3F (Homo sapiens) (UniProt Q8IUX4). The experiment is described as follows: qHTS for inhibitors of Vif-A3F interactions: Cherry picks. Further: nearly all actives have a fitted effect of over 70% in size.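 On max response: % of control where 0% means no effect; active compounds raise eYFP fluorescence by blocking Vif-driven A3F loss.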 As to conditions: HeLa A3F-eYFP + Vif (tagged APOBEC3F with the HIV-1 protein that degrades it), eYFP fluorescence, 24 h. The procedure, abridged: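 HeLa cells stably expressing A3F-eYFP plus Vif, cultured overnight, then exposed to compounds at several concentrations for 24 h at 37 deg C. Reduced Vif-driven degradation read as rising eYFP fluorescence (488 nm ex/500-530 nm em) by laser-scanning cytometry; MG132 as positive control.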
Chain of DNA dC->dU-editing enzyme APOBEC-3F (Homo sapiens) (Q8IUX4 whole entry, looked up): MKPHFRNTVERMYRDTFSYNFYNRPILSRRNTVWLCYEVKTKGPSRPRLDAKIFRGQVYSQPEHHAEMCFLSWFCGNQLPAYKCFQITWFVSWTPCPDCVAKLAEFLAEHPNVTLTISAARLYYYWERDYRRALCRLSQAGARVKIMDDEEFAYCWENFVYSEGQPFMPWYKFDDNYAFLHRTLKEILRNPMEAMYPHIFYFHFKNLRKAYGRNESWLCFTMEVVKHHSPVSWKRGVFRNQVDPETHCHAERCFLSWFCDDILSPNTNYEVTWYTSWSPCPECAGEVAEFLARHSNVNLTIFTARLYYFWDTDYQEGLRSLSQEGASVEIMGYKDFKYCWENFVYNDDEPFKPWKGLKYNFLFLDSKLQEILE
On the technique in general: In qHTS, concentration-response curves come from the screen itself.
As for `O=C(O)c1ccccc1N/N=C/c1c(Sc2nnnn2-c2ccccc2)nc2ccccn2c1=O`, the Potency is 9.94 µM (active).
In the case of `O=S(=O)(Nc1nc2ccccc2nc1N1CCN(c2ccccn2)CC1)c1ccc(Cl)cc1`, the Potency was 18.4 µM (active).
As to `N#Cc1c(NC(=O)c2ccc([N+](=O)[O-])o2)sc2c1CCC2`, the max response is -22.4%.
Same read-out and setting: for `CCOc1ccc(Br)cc1C1C(C(=O)OC)=C(N)Oc2cc(N(C)C)ccc21` (stereo not given) the value was -21.7%.
As for `CC[n+]1c(C=C2C=C(C)OC(C)=C2)sc2ccccc21`, the Potency is 2.31 µM (active).
`Cc1ccc2[nH]c(C)c(/C=C/c3cc[n+](C)cc3)c2c1`: the Potency was 0.994 µM (active).
Turning to `CCC(=O)NC(=S)Nc1cccc(Cl)c1N1CCCC1`, the max response is -0.93%.
For `CCCC(=O)NC1=C(Cl)C(=O)c2ccccc2C1=O`, the max response is 5.27%.
With `CS(=O)(=O)Nc1ccc(C2=NN(S(C)(=O)=O)C(c3ccc4c(c3)OCO4)C2)cc1` (stereo not given), the Potency was 17.7 µM (active).
`CCCN(CCC)c1ccc(/C=C/c2ccnc3ccccc23)cc1`: the Potency was 7.31 µM (active).
For `Cc1ccc(N2C(=O)[C@@H]3[C@H](C2=O)[C@H]2C=C(C(=O)c4ccccc4)C=CN2[C@@H]3C(=O)c2ccc(Cl)cc2)cc1`, the max response was -5.61%.
Same read-out and setting: then `COc1ccc(N/C=C/C(=O)c2sc(-c3ccccc3)nc2C)cc1`, with -17.8%.
The same measure, in the same setting: then `CCc1nnc(NC(=O)CSc2nnc(-c3ccccc3O)n2-c2ccc(C)cc2C)s1`, with -23.9%.
As for `O=C(CCCCl)Oc1ccc2cc(-c3ccc4ccccc4n3)c(=O)oc2c1`, the max response was 3.21%.
For `CNC(=S)N/N=C/c1ccc(N2CCOCC2)s1`, the max response was -10.3%.
Same read-out and setting: then `COc1ccc(NC(=S)Nc2ncccc2C)c(OC)c1`, with 0.806%.
With `COc1cc(/C=C2/SC(=S)N(CCC(=O)Nc3ccccc3)C2=O)cc(OC)c1OC`, the Potency was 18.4 µM (active).
Turning to `Cc1ccc(NC(=O)c2ccc(NCC3CCCO3)c([N+](=O)[O-])c2)cc1Cl` (stereo not given), the Potency was 20.6 µM (active).
Still for that read-out and setting: for `Cc1c2ccccc2nc2c(F)c(NC(C)C)c(F)c(F)c12` the value was 6.51 µM (active).
For `Cc1ccc(-c2nc3ncccc3o2)cc1NC(=O)c1ccc([N+](=O)[O-])o1`, the max response is -17.2%.
Turning to `CCCCCCNc1ccc(/C=C/c2ccnc3ccccc23)cc1`, the Potency was 18.4 µM (active).
Regarding `COc1ccc2oc(=O)c(-c3nc4ccccc4o3)cc2c1`, the Potency was 20.6 µM (active).
Consider `Cc1ccccc1C1CC(c2cccs2)=NN1S(C)(=O)=O` (stereo not given), for which the max response is -5.18%.
Still for that read-out and setting: for `O=C(N/N=C/c1ccc([N+](=O)[O-])o1)c1cn2ccc3ccccc3c2n1` the value was -11.2%.
As to `CC1(C)CCN2CCC(C)(C)c3c(O)ccc1c32`, the Potency was 14 µM (active).
As for `Cc1cc(-n2c(C)cc(C(=O)CCl)c2C)no1`, the max response is -21.8%.
For `O=C(NCc1ccco1)c1cccc2c1C(=O)c1ccc(N3CCC(Cc4ccccc4)CC3)cc1S2(=O)=O`, the Potency is 23.1 µM (active).
Consider `CCOC(=O)N1CCc2c(sc3c2C(=O)NC(c2ccc(N(C)C)cc2)N3)C1` (stereo not given), for which the Potency was 20.6 µM (active).
For the compound `CCOC(=O)c1ccc(NC(=O)CSc2nc(-c3ccc(F)cc3)cc(C(F)(F)F)c2C#N)cc1`, the Potency is 18.4 µM (active).
`CN1/C(=C\C=C(/C#N)C(=O)Nc2ccccc2F)C(C)(C)c2ccccc21`: the Potency was 20.6 µM (active).
For the compound `O=C(O)CCCN1C(=O)/C(=C\C(Cl)=C\c2ccccc2)SC1=S`, the Potency is 4.44 µM (active).
For `O=C(N/N=C/C=C/c1ccco1)c1ccncc1`, the max response was -0.284%.
As for `Cc1cc2ccccn2c1C(=O)c1ccc([N+](=O)[O-])o1`, the Potency is 11.6 µM (active).
On to `CCOc1cc(C)nc(NCc2ccccc2)n1`, for which the max response was -21.9%.
Still for that read-out and setting: then `NC(=O)c1cccc(-c2ccnc3c2CC(C(=O)NCc2ccco2)O3)c1` (stereo not given), with -22.9%.
For `O=C(N/N=C\C=C\c1ccc([N+](=O)[O-])o1)c1cccs1`, the Potency was 12.5 µM (active).
For `Nc1ccc(/C=C/c2cc(Cl)nc3ccccc23)cc1`, the Potency was 18.4 µM (active).
As for `Cc1cc(NC(=O)Nc2nnc(N(C)Cc3ccccc3)s2)ccc1Br`, the max response was -0.38%.
Same read-out and setting: then `COc1cc(/C=N/Nc2ccc(Cl)nn2)cc(OC)c1O`, with 2.03%.
Turning to `Cc1cc(C)c2cc3c(N)c(C(=O)Nc4c(C)[nH]c(=O)[nH]c4=O)sc3nc2c1`, the Potency is 13 µM (active).
Consider `Cc1ccc(-c2csc(NC3OC(=O)c4ccccc43)n2)cc1` (stereo not given), for which the Potency is 14 µM (active).
`Cc1ccc2nc3c(cc(S(=O)(=O)c4ccccc4)c(=N)n3Cc3ccco3)c(=O)n2c1`: the max response is -15.4%.
Regarding `CCOc1ncccc1C(=O)OCc1ccc(C(=O)OC)cc1`, the max response was -26.7%.
Regarding `Nc1nc(-c2cc(O)ccc2[N+](=O)[O-])cc(-c2ccccc2)c1[N+](=O)[O-]`, the Potency was 12.5 µM (active).
As to `CCN(CC)c1ccc(/C=C/c2ccccn2)cc1`, the Potency is 5.17 µM (active).
`N#C/C(=C/c1cccs1)c1ccccn1`: the Potency was 17.7 µM (active).
Still for that read-out and setting: for `CC(=O)c1cc(NC(=O)c2ccc(Cl)cc2)c(=O)oc1/C=C/N(C)C` the value was 6.27 µM (active).
Regarding `O=C(c1ccccc1)C1C(=O)c2ccccc2C1=O`, the max response is 2.89%.
Still for that read-out and setting: for `O=C(c1ccccn1)C1CCCN(Cc2cn[nH]c2-c2cc3ccccc3o2)C1` (stereo not given) the value was 1.54%; for `O=S(=O)(Nc1nc2ccccc2nc1N1CCc2ccccc2C1)c1ccc(Br)cc1`, -17%.
With `COc1cc(C2C(C#N)=C(N)Oc3cc(O)ccc32)cc2c1OCO2` (stereo not given), the max response was -28.2%.
Still for that read-out and setting: for `CC(C)COc1ccc(C(=O)N/C(=C/c2cccc([N+](=O)[O-])c2)C(=O)O)cc1` the value was -0.401%.
Still for that read-out and setting: then `COc1cccc(NC(=O)c2oc3ccc(S(=O)(=O)N4CCC5(CC4)OCCO5)cc3c2C)c1`, with -28.1%.
On the same count and under the same terms, for `Cc1ccc2c(c1C)NC(=O)CC(c1ccccc1O)=N2` the value was 0.01%.
Regarding `CCN(CC)c1ccc(/C=C/C(=O)c2ccc(Br)cc2)cc1`, the max response was -4.77%.
For `COc1cc2nc(SCC(=O)NCc3ccco3)n(Cc3ccc(Cl)cc3)c(=O)c2cc1OC`, the Potency was 8.2 µM (active).
On the same count and under the same terms, then `CCCN1C=CC(=CC=C(C#N)C#N)C=C1`, with 15.8 µM (active); and `CCOC(=O)c1cc(-c2ccccc2)sc1NC(=S)Nc1cc(C)ccn1`, with 8.2 µM (active); and `CCN(CC)c1ccc2cc(-c3nc(-c4cccs4)no3)c(=O)oc2c1`, with 2.06 µM (active).
As to `CCOC(=O)c1ccc(NC(=S)Nc2cccc(C)n2)cc1`, the max response is -6.7%.
On the same count and under the same terms, then `COc1ccc(-c2cc(-c3nnc(COC(=O)c4ccncc4)o3)c3ccccc3n2)cc1OC`, with 2.21%.
Take `CCn1c(CNC(=O)c2cc(OC)c(OC)c(OC)c2)cc2cc(C)ccc21`: the max response is 2.52%.
Same read-out and setting: then `COc1cc(NC(=O)c2ccco2)c(C(=O)OCC(=O)c2c[nH]c3ccccc23)cc1OC`, with -11.7%.
The same measure, in the same setting: then `O=C(CN1c2cccc3cccc(c23)S1(=O)=O)Nc1ccc(S(=O)(=O)N2CCOCC2)cc1`, with -0.998%.
With `CN(C)c1ccc(/C=C/c2nccc3ccccc23)cc1`, the Potency was 18.4 µM (active).
Regarding `NC(=S)N/N=C/c1cccc(O)c1O`, the max response is -21%.
Same read-out and setting: for `CCOC(=O)c1c(NC(=O)CSc2nc3ccc(OC)cc3[nH]2)sc2c1CC(C)(C)NC2(C)C` the value was -17.3%.
Regarding `COc1cc(/C=C/c2ccnc3ccccc23)ccc1N(C)C`, the Potency is 9.2 µM (active).
Regarding `S=C(Nc1cccc2ccccc12)NN1CCCCCC1`, the max response was 0.0404%.
In the case of `COCCNC(=S)N/N=C(\C)c1ccccc1O`, the max response was 0.575%.
Still for that read-out and setting: for `O=C(COC(=O)C12CC3CC(CC(Cl)(C3)C1)C2)N1CCCCC1` the value was 1.53%.
On the same count and under the same terms, then `O=C1N/C(=N\N=C\c2ccco2)SC1Cc1ccccc1[N+](=O)[O-]` (stereo not given), with -0.95%; and `O=S(=O)([N-]c1nc2ccccc2nc1-[n+]1ccc(-c2ccncc2)cc1)c1ccccc1`, with -0.136%.
`Cc1ccc(NC(=O)/C(C#N)=C\c2ccc(-c3ccc(Cl)cc3)o2)c(C)c1`: the Potency was 7.31 µM (active).
Turning to `CCN(CC)c1ccc(/C=C/c2ccncc2)cc1`, the Potency is 4.11 µM (active).
For `O=CNc1ccc2c3c(cccc13)-c1ccccc1-2`, the Potency was 14 µM (active).
Take `COc1ccc(C(=O)Nc2ccc3c(c2)N(C)C(=O)c2ccccc2S3)cc1OC`: the max response was -28.4%.
`O=C(O)Cc1sc(NC2CCCCC2)nc1-c1ccc(Cl)cc1`: the max response is -1.51%.
The same measure, in the same setting: for `CN1C(=O)C(O)(C2COC(C)(C)CC2=O)c2cc(Br)ccc21` (stereo not given) the value was -0.16%.
On to `O=C(NC1CCCCC1)c1cccc2c1C(=O)c1ccc(N3CCC(Cc4ccccc4)CC3)cc1S2(=O)=O`, for which the Potency is 12.5 µM (active).
On the same count and under the same terms, then `CCN1/C(=C/c2cccc[n+]2C)Sc2ccc(OC)cc21`, with 18.4 µM (active).
Regarding `CCOC(=O)c1cc(-c2ccccc2C)n(CC2CC(c3ccc(OC)cc3)=NO2)n1` (stereo not given), the max response is 6%.
Consider `Cc1sc(NC(=O)c2sc3nc4c(C)cccc4cc3c2N)c(C#N)c1C`, for which the Potency was 17.7 µM (active).
`CC(O)CN(CC(C)O)c1ccc2c(c1)Cc1cc([N+](=O)[O-])ccc1-2` (stereo not given): the Potency is 3.66 µM (active).
On to `CN1/C(=C\C=C(/C#N)C(=O)Nc2ccc(Cl)cc2)C(C)(C)c2ccccc21`, for which the Potency was 3.14 µM (active).
With `c1ccc2[nH]c(NN=C3CCCCCC3)nc2c1`, the max response is 2.02%.
As for `Cc1c(NC(=O)c2csc3c2CCCC3)c(=O)n(-c2ccccc2)n1C`, the max response is 0.352%.
In the case of `O=C(NNC1=Nc2cccc3cccc1c23)c1ccc(Br)cc1`, the Potency is 16.4 µM (active).
In the case of `CN(C)c1ccc2ccc3cccc4ccc1c2c34`, the Potency was 9.2 µM (active).
Turning to `C/C(=N\NC(=O)c1cc(C)nc2ccccc12)c1ccncc1`, the max response is -5.92%.

Source of the values: PubChem BioAssay AID651814 (National Center for Advancing Translational Sciences (NCATS), 2012).
